# Pf Dd2 inh = P. falciparum Dd2 growth inhibition; SYBR Green, 72 h; active compounds read low; activity change, % at 10 µM; 94,000 tested, 2.3% active; AID 1159554; in the data active = activity change below about -80%
# C diff HTS = C. difficile growth inhibition | Clostridium difficile clinical isolate growth, OD600, 24 h; active compounds read low | growth activity, negative = inhibition, % at 16 µg/mL (by protocol) | 86,000 tested, 0.25% active;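 active = mean growth activity at or below -80% and every replicate also at or below -80%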;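 note: 0% = DMSO wells and -100% = levofloxacin 16 µg/mL wells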
# * hit, by the source's call; nt = no result given; ! = not active in a repeat. Compounds with a hit are over-represented: about 2.4% of the library has one in this group of screens.
SMILES,Pf Dd2 inh,C diff HTS
C[C@@H]1CCCCO[C@@H](CN(C)S(=O)(=O)c2ccc(Cl)cc2)[C@@H](C)CN([C@H](C)CO)C(=O)c2cc(NC(=O)C3CCCCC3)ccc2O1,-79,8
COc1ccccc1CN1C[C@@H]2N[C@H](C1)C2c1ccc(-c2ccccc2)cc1 (stereo not given in full),-68,32
CN1C(=O)c2cc(NC(=O)c3cnccn3)ccc2OC[C@@H]2O[C@@H](CC(=O)NCC3CC3)CC[C@H]21,-2,-10
CC(C)CC#Cc1cnc2c(c1)C(=O)N([C@H](C)CO)C[C@@H](C)[C@H](CN(C)C(=O)Nc1cc(F)ccc1F)O2,-83*,-7
CNC(=O)C[C@H]1CC[C@H]2[C@H](COc3ccc(NC(=O)C4CC4)cc3C(=O)N2C)O1,-3,4
COc1ccccc1-c1cccc(-c2nc(C(=O)Nc3nccs3)cc3c2[C@H](CCO)N(C(C)=O)C3)c1,-95*,-7
C[C@@H]1CCCCO[C@H](CN(C)C(=O)C2CCCCC2)[C@@H](C)CN([C@@H](C)CO)C(=O)c2cc(NC(=O)Nc3cccc4ccccc34)ccc2O1,-92*,-3
Cc1noc(C)c1S(=O)(=O)N(C)C[C@@H]1OCCCC[C@H](C)Oc2ccc(NC(=O)Nc3cccc4ccccc34)cc2C(=O)N([C@H](C)CO)C[C@@H]1C,-20,-3
C[C@@H]1CCCCO[C@@H](CN(C)Cc2ccc(C(F)(F)F)cc2)[C@@H](C)CN([C@@H](C)CO)C(=O)c2cc(NC(=O)CCC(F)(F)F)ccc2O1,-45,4
O=C(C[C@H]1CC[C@@H]2[C@H](COC[C@@H](O)CN2S(=O)(=O)c2cccc(Cl)c2)O1)Nc1ccccc1,-25,-1
COCC(=O)N1CCC2(CC1)CN(Cc1cccc(F)c1)[C@@H](CO)c1c2c2ccc(OC)cc2n1C,-50,7
CN(C)CC(=O)N[C@@H]1CC[C@@H](CCn2cc(C3CCCCC3)nn2)O[C@@H]1CO,15,0
C[C@H](CO)N1C[C@H](C)[C@@H](CN(C)Cc2ccc(Oc3ccccc3)cc2)Oc2ccc(NC(=O)Nc3ccc(F)cc3)cc2CC1=O,-82*,63
C[C@H]1CCCCO[C@@H](CN(C)Cc2ccc3c(c2)OCO3)[C@@H](C)CN([C@@H](C)CO)C(=O)c2cc(NC(=O)Cc3ccccc3)ccc2O1,-83*,-3
COc1ccc2c3c([nH]c2c1)[C@H](CO)N(C(=O)C1CC1)CC31CN(C)C1,25,-5
C[C@H]1CN([C@@H](C)CO)S(=O)(=O)c2ccc(-c3ccccc3)cc2O[C@@H]1CN(C)C(=O)c1ccccc1F,-37,0
C[C@@H]1CN([C@H](C)CO)C(=O)Cc2cc(NC(=O)Cc3ccccc3)ccc2O[C@@H]1CN(C)Cc1ccncc1,-11,2
CCN(C[C@@H]1N[C@@H](CO)[C@H]1c1ccc(-c2ccc(F)cc2)cc1)C(=O)CN(C)C,-81*,-3
CCCC(=O)N1CCC2(CC1)CN(S(=O)(=O)c1ccc(C)cc1)[C@@H](CO)c1[nH]c3cc(OC)ccc3c12,-92*,4
CCCC#Cc1ccc2c(c1)O[C@H](CN(C)C(=O)c1ccccc1F)[C@H](C)CN([C@@H](C)CO)S2(=O)=O,-72,12
COc1ccc(C#Cc2ccc3c(c2)O[C@@H](CN(C)C(=O)Nc2cccc(OC)c2)[C@@H](C)CN([C@H](C)CO)S3(=O)=O)cc1,-89*,nt
CCNC(=O)C[C@@H]1CC[C@@H]2[C@H](COC[C@@H](O)CN2C(=O)Nc2ccc(C(F)(F)F)cc2)O1,16,-94*!
COc1ccc(S(=O)(=O)N(C)C[C@@H]2Oc3cc(-c4ccccc4OC)ccc3S(=O)(=O)N([C@H](C)CO)C[C@@H]2C)cc1,-50,6
COc1cccc(-c2cnc3c(c2)C(=O)N([C@@H](C)CO)C[C@H](C)[C@@H](CN(C)Cc2ccc(C(=O)O)cc2)O3)c1,-2,-2
CC=Cc1ccc2n(c1=O)C[C@H]1[C@H](CO)[C@@H](C(=O)NCc3ccccc3)[C@@H]2N1CC (mixture of isomers),7,1
SMILES,Pf Dd2 inh,C diff HTS
C[C@H](CO)N1C[C@H](C)[C@@H](CN(C)C(=O)C2CCCCC2)OCCCC[C@H](C)Oc2ccc(NC(=O)Nc3cccc4ccccc34)cc2C1=O,-6,0
C[C@H]1CN([C@@H](C)CO)C(=O)c2cc(C#CC3CC3)cnc2O[C@H]1CN(C)C(=O)Nc1ccccc1,8,nt
COc1ccc(NC(=O)N(C)C[C@H]2OCCCC[C@@H](C)Oc3ccc(N(C)C)cc3C(=O)N([C@H](C)CO)C[C@H]2C)cc1,8,-1
COc1ccccc1-c1ccc2c(c1)O[C@@H](CN(C)S(=O)(=O)c1ccc(C)cc1)[C@H](C)CN([C@@H](C)CO)S2(=O)=O,-84*,5
CCNC(=O)C[C@H]1C=C[C@H](NC(=O)C2CCOCC2)[C@@H](CO)O1,18,6
COc1ccc(CN(C)C[C@@H]2OCCCC[C@H](C)Oc3ccc(NC(=O)Nc4ccc(C(F)(F)F)cc4)cc3C(=O)N([C@@H](C)CO)C[C@H]2C)cc1,-49,-83*
COc1ccc2c3c(n(C)c2c1)[C@H](CO)NCC31CCN(Cc2ccc(F)cc2)CC1,-83*,26
C[C@H]1CN([C@@H](C)CO)C(=O)c2cccc(NC(=O)c3nc4ccccc4s3)c2O[C@@H]1CN(C)C(=O)Nc1cccc2ccccc12,-76,nt
C[C@H]1CN([C@@H](C)CO)C(=O)c2cc(C#CC3CC3)cnc2O[C@H]1CN(C)Cc1cccc(C(=O)O)c1,7,-3
C[C@H](CO)N1C[C@H](C)[C@@H](CN(C)Cc2ccc(C(=O)Nc3ccccc3N)cc2)Oc2ccc(NS(C)(=O)=O)cc2CC1=O,-18,-2
C[C@@H]1CN([C@@H](C)CO)C(=O)c2cc(NC(=O)CCC(F)(F)F)ccc2O[C@@H](C)CCCCO[C@@H]1CN(C)C(=O)c1ccccc1,-14,2
Cc1noc(C)c1S(=O)(=O)Nc1ccc2c(c1)C(=O)N([C@H](C)CO)C[C@@H](C)[C@@H](CN(C)S(=O)(=O)c1ccc(Cl)cc1)OCCCC[C@H](C)O2,-88*,9
C[C@@H]1CCCCO[C@H](CN(C)C(=O)C2CCCCC2)[C@@H](C)CN([C@@H](C)CO)C(=O)c2cc(NC(=O)Nc3ccc(C(F)(F)F)cc3)ccc2O1,-88*,7
CCCNC(=O)N1CC(=O)N2[C@H](C1)[C@@H](c1ccc(-c3ccccc3)cc1)[C@@H]2CO,4,-8
C[C@@H]1CCCCO[C@@H](CN(C)CC2CCCCC2)[C@H](C)CN([C@@H](C)CO)C(=O)c2cc(NC(=O)CCCCCC(=O)Nc3ccccc3N)ccc2O1,-81*,-2
COc1cccc(C#Cc2ccc([C@@H]3[C@@H](CO)N(C(=O)C4CCCCC4)[C@H]3C#N)cc2)c1,-78,1
COc1ccc2c3c(n(C)c2c1)[C@H](CO)NCC31CN(CC2CC2)C1,9,4
O=C(c1ccccn1)N1CC(=O)N2[C@H](C1)[C@H](c1ccc(C#Cc3ccccc3)cc1)[C@@H]2CO,-13,-3
COc1ccc(CN(C)C[C@H]2OCCCC[C@H](C)Oc3ccc(NS(=O)(=O)c4ccc(OC)cc4)cc3C(=O)N([C@@H](C)CO)C[C@H]2C)cc1,-83*,-19
C[C@@H]1CCCCO[C@@H](CN(C)C(=O)Nc2ccc3c(c2)OCO3)[C@H](C)CN([C@@H](C)CO)C(=O)c2cc(NC(=O)Nc3ccc(F)cc3)ccc2O1,4,2

# High-throughput results: PubChem, Broad Institute
